{
  "source": "PubChem BioAssay (Tox21)",
  "note": "Where “and” joins values, the source holds several entries; their conditions need not be identical. Equal values may be shown once. Results filed as inconclusive are left out. Entries that show only a call come without a potency. More than one record can exist for a structure, and the calls need not agree. Calls of active or inactive are those of the source. The call rests on the fitted dose curve; in most records, active means well fitted activation curve with a large enough effect in the repeat runs; inconclusive means weak or mixed curves, or effect the other way; inactive means no such curve, though single readings can be large or run the other way. Potency means the concentration at half of the fitted maximal effect.",
  "data": [
    {"assay": "qHTS assay to identify small molecule agonists of the retinoic acid receptor (RAR) signaling pathway (AID 1159553)", "conditions": "C3RL4 RARE luciferase reporter, agonist, 6 h; series mostly up to 73.3 µM; activation: at the top concentration", "from_the_text": "National Center for Advancing Translational Sciences [NCATS] NIH Chemical Genomics Center [NCGC] U.S. Environmental Protection Agency [EPA] National Institutes of Environmental Health Sciences [NIEHS] National Toxicology Program [NTP] Assay overview: All-trans Retinoic acid (atRA) is the potent natural metabolite of retinol and plays an important role in normal embryonic development and maintenance of cellular phenotype in adult animals. atRA is the activating ligand for the retinoic acid receptors (RARs) which form heterodimers with retinoid X receptors (RXRs) on the retinoic acid response element (RARE). Through activation of the RAR/RXRs nuclear receptors, atRA regulates the transcription of a large number of protein-coding genes and regulatory RNAs. Intracellular levels of atRA are controlled by the retinol signaling pathway (RSP) that regulates the biosynthesis and catabolism of atRA to maintain physiological levels. Chemicals that interfere with the RSP can cause abnormal intracellular levels of atRA and therefore are potential developmental toxicants. To assess compounds for the potential adverse effect on embryonic development through interfering with retinol signaling, a cell-based RARE luciferase reporter gene assay was used. C3RL4 cell line (OARSA/CFSAN/FDA, Laurel, MD) was used to screen Tox21 10K compound library for identifying activators of the RSP.\nAssay Protocol Summary: C3RL4 cells were seeded at 1,000/well in 5 uL of assay medium into white solid 1,536-well tissue culture plates (Greiner Bio-One North America Inc. Monroe, NC) using a Multidrop Combi (Thermo Scientific, Waltham, MA) dispenser. After incubation at 37 C and 5% CO2 for an overnight, 23 nL of compounds dissolved in DMSO, positive control or DMSO only were transferred by a Pintool station (Kalypsys, San Diego, CA). After 6 hr incubation at 37 C and 5% CO2, 5 uL of Amplite Luciferase reagent (AAT Bioquest Inc. Sunnyvale, CA) was added to each assay plate using a Flying Reagent Dispenser (FRD) (Aurora Discovery, San Diego, CA). Luminescence was quantified on a ViewLux plate reader (PerkinElmer, Waltham, MA) after 30 min incubation at room temperature.", "values": [
      {"smiles": "c1ccc(Nc2ccccc2)cc1", "Potency": "inactive"},
      {"smiles": "CN(C)C(=N)N=C(N)N", "Potency": "inactive"},
      {"smiles": "C/C=C/C(=O)O", "Potency": "inactive"},
      {"smiles": "CCOC(=O)C(C#N)=C(c1ccccc1)c1ccccc1", "Potency": "inactive"},
      {"smiles": "CC(C)OC(=O)C(C)(C)Oc1ccc(C(=O)c2ccc(Cl)cc2)cc1", "activation": "-2.05% (inactive)"},
      {"smiles": "CC(=O)Oc1ccccc1C(=O)Nc1ncc([N+](=O)[O-])s1", "Potency": "140 nM (active) and 188 nM (active)"},
      {"smiles": "O=S(=O)(O)c1ccc(O)cc1", "Potency": "inactive"},
      {"smiles": "O=Cc1ccccc1O", "Potency": "inactive"},
      {"smiles": "O=CCc1ccccc1", "Potency": "inactive"},
      {"smiles": "CC(C)OC=O", "activation": "5.24% (inactive)"},
      {"smiles": "COc1ccc(C(=O)CC(=O)c2ccc(C(C)(C)C)cc2)cc1", "Potency": "58.7 µM (active) and inactive"},
      {"smiles": "CC(CCC(=O)O)(c1ccc(O)cc1)c1ccc(O)cc1", "Potency": "inactive"},
      {"smiles": "CCCCC(CC)COCC1CO1", "note": "(stereo not given)", "Potency": "inactive"},
      {"smiles": "CCCCCCCCCC(=O)OC", "Potency": "inactive"},
      {"smiles": "OCCO", "Potency": "inactive"},
      {"smiles": "Cc1ccc(C)c(O)c1C", "Potency": "inactive"},
      {"smiles": "CCC(C)(O)CCCC(C)C", "note": "(stereo not given)", "Potency": "inactive"},
      {"smiles": "Cc1c(OCC(F)(F)F)ccnc1CS(=O)c1nc2ccccc2[nH]1", "note": "(stereo not given)", "Potency": "34.4 µM (active) and 26.6 µM (active)"},
      {"smiles": "O=C1c2cccc(O)c2C(=O)c2c(O)cccc21", "activation": "0.0241% [at 94.8 µM] (inactive)"},
      {"smiles": "CC(=O)C1(C)CC2=C(CCCC2(C)C)CC1C", "note": "(stereo not given)", "Potency": "inactive"},
      {"smiles": "c1ccc2sc(SSN3CCOCC3)nc2c1", "activation": "-1.3% (inactive)"},
      {"smiles": "COc1cc([C@@H]2c3cc4c(cc3[C@H](O)[C@H]3COC(=O)[C@H]23)OCO4)cc(OC)c1OC", "activation": "-8.32% (inactive)"},
      {"smiles": "CCCCOCCOCCO", "Potency": "inactive"},
      {"smiles": "CCCCCCCCCCCO", "Potency": "inactive"},
      {"smiles": "O=C(/C=C/C=C/c1ccc2c(c1)OCO2)N1CCCCC1", "Potency": "3.86 µM (active) and 1.93 µM (active)"},
      {"smiles": "CN(C)CCN(Cc1cccs1)c1ccccn1", "Potency": "inactive"},
      {"smiles": "NNc1ccc(C(=O)O)cc1", "Potency": "43.9 nM (active) and 24.6 µM (active)"},
      {"smiles": "Nc1ncnc2nc[nH]c12", "Potency": "inactive"},
      {"smiles": "CC(C)CC(C)(O)C#CC(C)(O)CC(C)C", "note": "(stereo not given)", "Potency": "inactive"},
      {"smiles": "OC[C@H]1O[C@@H]2O[C@H]3[C@H](O)[C@@H](O)[C@@H](O[C@H]4[C@H](O)[C@@H](O)[C@@H](O[C@H]5[C@H](O)[C@@H](O)[C@@H](O[C@H]6[C@H](O)[C@@H](O)[C@@H](O[C@H]7[C@H](O)[C@@H](O)[C@@H](O[C@H]8[C@H](O)[C@@H](O)[C@@H](O[C@H]1[C@H](O)[C@H]2O)O[C@@H]8CO)O[C@@H]7CO)O[C@@H]6CO)O[C@@H]5CO)O[C@@H]4CO)O[C@@H]3CO", "Potency": "inactive"},
      {"smiles": "Cc1ccc2c(n1)Oc1ccc(C(C)C(=O)OCC(=O)N(C)C)cc1C2", "note": "(stereo not given)", "Potency": "10.6 µM (active) and 8.41 µM (active)"},
      {"smiles": "CC(C)Oc1ccc2c(=O)c(-c3ccccc3)coc2c1", "Potency": "335 nM (active)"},
      {"smiles": "CC(C)(C)NC(=O)[C@H]1CC[C@H]2[C@@H]3CC[C@H]4NC(=O)C=C[C@]4(C)[C@H]3CC[C@]12C", "Potency": "inactive"},
      {"smiles": "CCCC(=O)O", "Potency": "inactive"},
      {"smiles": "Cc1cccc(C(=O)O)c1", "Potency": "inactive"},
      {"smiles": "CC(C(=O)O)c1cccc(C(=O)c2ccccc2)c1", "note": "(stereo not given)", "Potency": "inactive"},
      {"smiles": "S=C(NC1CCCCC1)NC1CCCCC1", "Potency": "9.5 µM (active) and 9.69 µM (active)"},
      {"smiles": "c1ccncc1", "Potency": "inactive"},
      {"smiles": "O=c1oc(=O)c2cc3c(=O)oc(=O)c3cc12", "Potency": "inactive"},
      {"smiles": "C[C@]12CCC(=O)C=C1CC[C@@H]1[C@@H]2C(=O)C[C@@]2(C)[C@H]1CC[C@]2(O)C(=O)CO", "activation": "-0.0655% (inactive)"}
    ]}
  ]
}
